Source: the supplement of paper PMC12494721
Structures can show the parent of a compound that is named as a salt.

How the values were obtained:
Conditions in all cases: 20 µM; incubation time: 27 h, anaerobic, 37 °C;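 for the amine columns active = adjusted P below 0.05 in both replicates with a change the same way and a mean fold change under 0.8 or over 1.25; inactive = the rest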
[1] = tested on: Clostridium sporogenes DSM 1664; assay: growth (OD595) fold change vs plate DMSO controls (fold change (ratio)); higher = more growth
Procedure, shortened: (§1)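 The 96-well mGAM cultures had been kept anaerobic for 27 h at 37 °C before being shaken and read at 595 nm. Blank subtraction, compound background correction with 20 µM compound solutions in water, and a calibration factor of 5 turned the readings into OD. Growth is given as the fold change versus the median of plate DMSO controls. Fold changes above 1.5 were set to NA, and the values are means of 2 biological replicates.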

Escherichia coli IAI1 [2] = assay: as above
Procedure, shortened: as §1

[3] = tested on: Klebsiella aerogenes DSM 30053; assay: as above
Procedure, shortened: as §1

[4] = tested on: Ruminococcus gnavus DSM 108212; assay: as above
Procedure, shortened: as §1

[5] = tested on: Klebsiella aerogenes DSM 30053; assay: fold change of Histamine concentration vs plate DMSO controls (fold change (ratio)); higher = more amine produced, active = hit call of the paper (significant change in both replicates, either direction)
Procedure, shortened: (§2)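 Using LC–triple-quadrupole MS with dynamic MRM, amines were quantified against external calibration curves and corrected for drift within each batch. Samples were whole anaerobic mGAM cultures of four gut strains, grown 27 h at 37 °C from OD 0.1 before 1:1 dilution, extracted with cold acetonitrile/methanol containing 0.1% formic acid and centrifuged. Compounds were present at 20 µM final (sweeteners at 50 µM final). The numbers are fold changes versus plate DMSO controls, each the mean of 2 biological replicates.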

[6] = tested on: Clostridium sporogenes DSM 1664; assay: fold change of Tryptamine concentration vs plate DMSO controls (fold change (ratio)); higher = more amine produced, active = hit call of the paper (significant change in both replicates, either direction)
Procedure, shortened: as §2

[7] = tested on: Ruminococcus gnavus DSM 108212; assay: as above
Procedure, shortened: as §2

Escherichia coli IAI1 [8] = assay: fold change of Putrescine concentration vs plate DMSO controls (fold change (ratio)); higher = more amine produced, active = hit call of the paper (significant change in both replicates, either direction)
Procedure, shortened: as §2

[9] = tested on: Klebsiella aerogenes DSM 30053; assay: as above
Procedure, shortened: as §2

Escherichia coli IAI1 [10] = assay: fold change of Cadaverine concentration vs plate DMSO controls (fold change (ratio)); higher = more amine produced, active = hit call of the paper (significant change in both replicates, either direction)
Procedure, shortened: as §2

[11] = tested on: Klebsiella aerogenes DSM 30053; assay: as above
Procedure, shortened: as §2

[12] = tested on: Ruminococcus gnavus DSM 108212; assay: fold change of 2-Phenylethylamine concentration vs plate DMSO controls (fold change (ratio)); higher = more amine produced, active = hit call of the paper (significant change in both replicates, either direction)
Procedure, shortened: as §2

Row | Compound | growth [1] | growth (Escherichia coli IAI1 [2]) | growth [3] | growth [4] | fold change of Histamine concentration [5] | fold change of Tryptamine concentration [6] | fold change of Tryptamine concentration [7] | fold change of Putrescine concentration (Escherichia coli IAI1 [8]) | fold change of Putrescine concentration [9] | fold change of Cadaverine concentration (Escherichia coli IAI1 [10]) | fold change of Cadaverine concentration [11] | fold change of 2-Phenylethylamine concentration [12]
1 | N#Cc1cc(Br)c(O)c(Br)c1 | 0.976 | 0.821 | 0.928 | 0.963 | 1.02 (inactive) | 0.955 (inactive) | 1.02 (inactive) | 1.23 (inactive) | 0.978 (inactive) | 1.29 (active) | 0.978 (inactive) | 1.01 (inactive)
2 | c1ccc2c(c1)-c1cccc3cccc-2c13 [Fluoranthene] | 0.942 | 0.967 | 0.964 | 1.01 | 1.04 (inactive) | 1.01 (inactive) | 1.02 (inactive) | 0.995 (inactive) | 1.01 (inactive) | 1.01 (inactive) | 0.976 (inactive) | 1.04 (inactive)
3 | CC(COc1ccc(Oc2ccccc2)cc1)Oc1ccccn1 (stereo not given) | 1.06 | 0.987 | 1.01 | 0.945 | 1.02 (inactive) | 1.02 (inactive) | 1.06 (inactive) | 1.01 (inactive) | 1.03 (inactive) | 1.02 (inactive) | 1.02 (inactive) | 1.08 (inactive)
4 | O=c1c2ccccc2[se]n1-c1ccccc1 [Ebselen] | 1.02 | 1.12 | 1.14 | 1.14 | 0.916 (inactive) | 0.823 (inactive) | 0.801 (inactive) | 1.02 (inactive) | 0.959 (inactive) | 0.953 (inactive) | 0.984 (inactive) | 0.851 (inactive)
5 | CO[C@]12C[C@@H](COC(=O)c3cncc(Br)c3)CN(C)[C@@H]1Cc1cn(C)c3cccc2c13 [Nicergoline] | 0.937 | 1 | 1.03 | 0.96 | 0.955 (inactive) | 0.994 (inactive) | 0.968 (inactive) | 0.98 (inactive) | 0.99 (inactive) | 0.908 (inactive) | 1.02 (inactive) | 0.888 (inactive)
6 | CC(NC(C)(C)C)C(=O)c1cccc(Cl)c1 (stereo not given) [Bupropion hydrochloride] | 0.957 | 1.01 | 0.949 | 1.02 | 1.08 (inactive) | 0.987 (inactive) | 1.08 (inactive) | 1.02 (inactive) | 0.995 (inactive) | 1 (inactive) | 0.97 (inactive) | 1.12 (inactive)
7 | Fc1ccc(C(OCCN2CCN(CCCc3ccccc3)CC2)c2ccc(F)cc2)cc1 | 1.09 | 1 | 1 | 0.845 | 0.974 (inactive) | 0.97 (inactive) | 0.638 (active) | 1.01 (inactive) | 0.993 (inactive) | 0.998 (inactive) | 1 (inactive) | 0.771 (active)
8 | CC1COC(Cn2cncn2)(c2ccc(Oc3ccc(Cl)cc3)cc2Cl)O1 (stereo not given) | 1.16 | 1.02 | 1.01 | 1.13 | 1.01 (inactive) | 0.964 (inactive) | 0.934 (inactive) | 1.02 (inactive) | 0.996 (inactive) | 0.995 (inactive) | 0.995 (inactive) | 0.954 (inactive)
9 | Oc1ccc(Cl)cc1Cc1cc(Cl)ccc1O | 0.8 | 0.854 | 0.898 | 0.861 | 1.12 (inactive) | 0.557 (inactive) | 0.513 (active) | 1.15 (inactive) | 0.996 (inactive) | 1.66 (active) | 0.986 (inactive) | 0.605 (inactive)
10 | O=C(O)c1nc(Cl)ccc1Cl | 0.915 | 1.09 | 1.01 | 0.95 | 1.01 (inactive) | 0.99 (inactive) | 0.915 (inactive) | 0.975 (inactive) | 0.98 (inactive) | 0.963 (inactive) | 0.983 (inactive) | 1.02 (inactive)
11 | C#CCN1C(=O)COc2cc(F)c(N3C(=O)C4=C(CCCC4)C3=O)cc21 | 0.947 | 0.989 | 1 | 0.933 | 1.02 (inactive) | 1.14 (inactive) | 0.98 (inactive) | 1.01 (inactive) | 1.01 (inactive) | 1.04 (inactive) | 0.988 (inactive) | 0.969 (inactive)
12 | CN(C)C(CSS(=O)(=O)O)CSS(=O)(=O)O | 1.11 | 0.998 | 0.99 | 0.931 | 1.01 (inactive) | 0.933 (inactive) | 1.02 (inactive) | 1.04 (inactive) | 0.999 (inactive) | 1.02 (inactive) | 0.988 (inactive) | 0.987 (inactive)
13 | CCCCN(CCCC)N=O [DBNA (N-nitrosodibutylamine)] | 0.789 | 0.729 | 0.673 | 0.238 | 1.03 (inactive) | 1.01 (inactive) | 1.01 (inactive) | 1.03 (inactive) | 1.02 (inactive) | 1.05 (inactive) | 1.01 (inactive) | 1.01 (inactive)
14 | CS(=O)(=O)NC(=O)c1cc(Oc2ccc(C(F)(F)F)cc2Cl)ccc1[N+](=O)[O-] | 0.96 | 0.996 | 1.08 | 1 | 0.93 (inactive) | 0.985 (inactive) | 1.02 (inactive) | 1.04 (inactive) | 1.01 (inactive) | 1.01 (inactive) | 1.02 (inactive) | 0.99 (inactive)
15 | Oc1ccccc1-c1ccccc1 | 1 | 1.12 | 0.949 | 1.21 | 0.959 (inactive) | 0.993 (inactive) | 0.973 (inactive) | 0.955 (inactive) | 0.993 (inactive) | 1.01 (inactive) | 0.998 (inactive) | 0.965 (inactive)
16 | CC(C)(N)Cc1ccccc1 [Phentermine hydrochloride] | 0.937 | 0.981 | 1.24 | 0.221 | 0.896 (inactive) | 1.03 (inactive) | 0.176 (active) | 0.983 (inactive) | 1.01 (inactive) | 1.05 (inactive) | 1.05 (inactive) | 0.213 (active)
17 | CN1CCC2(C)c3cc(O)ccc3N(C)C12 (single isomer, unassigned; (-)) [(-) Eseroline fumarate salt] | 1.01 | 1.04 | 1.03 | 1.16 | 1 (inactive) | 1.02 (inactive) | 0.951 (inactive) | 0.99 (inactive) | 1 (inactive) | 0.994 (inactive) | 0.995 (inactive) | 0.954 (inactive)
18 | C=CC[C@]1(O)CC[C@H]2[C@@H]3CCC4=CCCC[C@@H]4[C@H]3CC[C@@]21C [Allylestrenol] | 1.01 | 1.01 | 1.06 | 1.09 | 0.993 (inactive) | 1.03 (inactive) | 1.01 (inactive) | 0.977 (inactive) | 0.992 (inactive) | 0.924 (inactive) | 1.02 (inactive) | 1.1 (inactive)
19 | Cc1nc(N(C)C)nc(OC(=O)N(C)C)c1C | 1.02 | 1 | 0.963 | 1.06 | 1.01 (inactive) | 1.12 (inactive) | 0.985 (inactive) | 0.905 (inactive) | 1 (inactive) | 1.02 (inactive) | 1 (inactive) | 0.945 (inactive)
20 | CCC(=O)O[C@@](Cc1ccccc1)(c1ccccc1)[C@@H](C)CN(C)C [Levopropoxyphene napsylate] | 1.06 | 1.03 | 1.05 | 1.18 | 0.942 (inactive) | 1.04 (inactive) | 1.01 (inactive) | 1.03 (inactive) | 1 (inactive) | 1.03 (inactive) | 1.01 (inactive) | 1.03 (inactive)
21 | C=C(C)[C@@H]1[C@H]2OC(=O)[C@@H]1[C@]1(O)C[C@H]3O[C@]34C(=O)O[C@H]2[C@]14C [Picrotoxinin] | 1 | 0.983 | 1.04 | 1.15 | 0.896 (inactive) | 1.01 (inactive) | 1.02 (inactive) | 0.898 (inactive) | 0.932 (inactive) | 0.998 (inactive) | 0.987 (inactive) | 1.03 (inactive)
22 | Nc1c(Cl)c(F)nc(OCC(=O)O)c1Cl | 0.964 | 1.01 | 1.05 | 1.03 | 0.96 (inactive) | 1.03 (inactive) | 1.04 (inactive) | 0.986 (inactive) | 0.955 (inactive) | 0.95 (inactive) | 1.01 (inactive) | 1.05 (inactive)
23 | CC[C@@H](C(=O)[C@@H](C)[C@@H](O)[C@H](C)[C@@H]1O[C@@H]([C@@H](CC)C(=O)O)CC[C@@H]1C)[C@H]1O[C@]2(C=C[C@@H](O)[C@]3(CC[C@@](C)([C@H]4CC[C@](O)(CC)[C@H](C)O4)O3)O2)[C@H](C)C[C@@H]1C [Salinomycin sodium] | 0.000863 | 1.01 | 0.976 | 0.156 | 1.02 (inactive) | 0.0211 (active) | 0.152 (active) | 0.929 (inactive) | 0.993 (inactive) | 1.01 (inactive) | 0.996 (inactive) | 0.177 (active)
24 | CCN(CC)C(C)C(=O)c1ccccc1 (stereo not given) [Amfepramone hydrochloride] | 1.04 | 1.05 | 1.02 | 1.06 | 0.955 (inactive) | 1.03 (inactive) | 1.06 (inactive) | 1.06 (inactive) | 0.982 (inactive) | 0.938 (inactive) | 1.01 (inactive) | 1.06 (inactive)
25 | CCCCC(C#N)(Cn1cncn1)c1ccc(Cl)cc1 (stereo not given) | 1.07 | 1.07 | 1.01 | 1.14 | 0.939 (inactive) | 1.2 (inactive) | 1.07 (inactive) | 0.908 (inactive) | 0.815 (inactive) | 0.907 (inactive) | 1.16 (inactive) | 1.14 (inactive)
